Assay results published in PubChem BioAssay (NCI).
Compounds without any hit were thinned out: in the full panel of roughly 79,000, 15% have a hit. Activity calls are given as the source filed them. Cut-off read from the data, not from the text of the source: active = growth inhibition above about 70%; inactive = the rest.

How the values were obtained:
[1] = NCI Yeast Anticancer Drug Screen. Data for the rad52 strain (AID 147);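 note: 0% = growth of vehicle-treated control cultures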; conditions: S. cerevisiae rad52 mutant growth inhibition, active compounds read high
In short: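 Growth of repair-deficient yeast cells was compared between compound-treated and vehicle-treated cultures to give percent inhibition.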

[2] = NCI Yeast Anticancer Drug Screen. Data for the wt1 strain (AID 149);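 note: 0% = growth of vehicle-treated wt1 cultures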; conditions: S. cerevisiae wt1 strain (SPY 50644) growth inhibition, active compounds read high
In short: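 Yeast wt1 strain exposed to compounds; growth inhibition measured relative to vehicle-treated controls.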

[3] = NCI Yeast Anticancer Drug Screen. Data for the rad50EPP+ strain (AID 151);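 note: 0% = growth of vehicle-treated control cultures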; conditions: S. cerevisiae rad50 mutant strain, active compounds read high
In short: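 Measured: growth inhibition of rad50EPP+ yeast. Reference: vehicle-treated controls. Screen uses strains with defined genetic alterations in DNA damage repair or cell cycle control.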

[4] = NCI Yeast Anticancer Drug Screen. Data for the rad50 strain (AID 155);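 note: 0% = growth of vehicle-only cultures of the same strain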; conditions: S. cerevisiae rad50 strain growth inhibition, active compounds read high
In short: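 Yeast carrying a defined DNA repair defect were exposed to test compounds, and growth was compared with vehicle-treated controls to give percent inhibition.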

[5] = NCI Yeast Anticancer Drug Screen. Data for the mec2-1 strain (AID 157); conditions: S. cerevisiae mec2-1 strain, active compounds read high
In short: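 Compounds were applied to mec2-1 yeast cells. Their growth was then compared with that of vehicle-treated cultures to give growth inhibition.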

[6] = NCI Yeast Anticancer Drug Screen. Data for the rad14 strain (AID 159);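 note: 0% = growth of vehicle-treated control cultures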; conditions: S. cerevisiae rad14 strain growth inhibition, active compounds read high
In short: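 Yeast cells carrying a defined DNA-repair defect were exposed to compounds, and growth inhibition was calculated relative to vehicle-treated control cultures.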

[7] = NCI Yeast Anticancer Drug Screen. Data for the sgs1 mgt1 strain (AID 161);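 note: 0% = growth of cultures given vehicle only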; conditions: S. cerevisiae sgs1 mgt1 strain, active compounds read high
In short: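 Percent growth inhibition was derived by comparing compound-exposed mutant yeast with vehicle-exposed cultures. The strain carries alterations in DNA damage repair.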

[8] = NCI Yeast Anticancer Drug Screen. Data for the CLN2oe strain (AID 163);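 note: 0% = growth of vehicle-only control cultures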; conditions: S. cerevisiae CLN2oe strain, active compounds read high
In short: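 Cells of an engineered yeast line with disturbed cell-cycle regulation are treated with compound. Inhibition of growth is then calculated relative to the vehicle-treated reference.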

[9] = NCI Yeast Anticancer Drug Screen. Data for the cln2 rad14 strain (AID 165);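 note: 0% = growth equal to vehicle treated cultures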; conditions: S. cerevisiae cln2 rad14 strain, active compounds read high
In short: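 Strain: cln2 rad14 yeast, altered in cell cycle control and DNA damage repair. Read-out: growth inhibition vs vehicle.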

[10] = NCI Yeast Anticancer Drug Screen. Data for the bub3 strain (AID 167); conditions: S. cerevisiae bub3 mutant strain, active compounds read high
In short: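 Compounds were applied to a genetically altered yeast strain carrying a cell-cycle control defect. Growth inhibition was scored against vehicle-treated controls.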

[11] = NCI Yeast Anticancer Drug Screen. Data for the wt2 strain (AID 169);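 note: 0% = growth of vehicle-treated yeast cultures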; conditions: S. cerevisiae wt2 strain growth inhibition, active compounds read high
In short: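 Growth of compound-treated yeast is measured and expressed as inhibition relative to vehicle-only controls.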

[12] = NCI Yeast Anticancer Drug Screen. Data for the mlh1 strain (AID 171);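 note: 0% = growth of vehicle-treated control cultures of the same strain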; conditions: S. cerevisiae mlh1 strain growth inhibition, active compounds read high
In short: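 Test agents were incubated with yeast bearing a defined DNA damage repair or cell cycle control alteration; values are growth inhibition normalised to vehicle-treated cultures.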

[13] = NCI Yeast Anticancer Drug Screen. Data for the sgs1 strain (AID 173);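 note: 0% = growth of vehicle-only control cultures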; conditions: S. cerevisiae sgs1 mutant, active compounds read high
In short: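 Strain with an altered DNA repair or cell cycle pathway exposed to compound. Growth then measured. Value = inhibition versus vehicle control.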

[14] = NCI Yeast Anticancer Drug Screen. Data for the mlh1 rad18 strain (AID 175); conditions: S. cerevisiae mlh1 rad18 strain growth inhibition, active compounds read high
In short: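 A repair-deficient yeast strain is exposed to test compound, and growth is scored relative to vehicle-treated controls.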

[15] = NCI Yeast Anticancer Drug Screen. Data for the rad18 strain (AID 177); conditions: S. cerevisiae rad18 mutant growth inhibition, active compounds read high
In short: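 DNA-repair-defective yeast; compound treatment; growth inhibition scored against vehicle.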

[16] = at 5.0 µM (retest, dose inferred, filed as 0.5)
[17] = at 50.0 µM (retest, dose inferred, filed as 5.0)

Measured: growth inhibition

c1ccc2cc3n[se]nc3cc2c1
active: [1]; at 100.0 µM 96% | [2]; at 100.0 µM 72% | [3]; at 100.0 µM 86% | [4]; at 33.0 µM 79% | [4]; at 50.0 µM 97.5% | [4]; at 100.0 µM 96% | [5]; at 100.0 µM 93% | [6]; at 100.0 µM 98% | [8]; at 100.0 µM 78% | [10]; at 100.0 µM 96% | [11]; at 100.0 µM 95% | [12]; at 100.0 µM 97% | [13]; at 100.0 µM 91% | [14]; at 50.0 µM 76.2% | [15]; at 100.0 µM 96%
inactive: [1]; at 1.2 µM 2% | [1]; at 3.7 µM 5% | [1]; at 11.0 µM 17% | [1]; at 33.0 µM 47% | [2]; at 1.2 µM 5% | [2]; at 3.7 µM 2% | [2]; at 11.0 µM 6% | [2]; at 33.0 µM 13% | [3]; at 1.2 µM 2% | [3]; at 3.7 µM 13% | [3]; at 11.0 µM 33% | [3]; at 33.0 µM 64% | [4]; at 1.2 µM 3% | [4]; at 3.7 µM 5% | [4]; [16] -14% | [4]; at 11.0 µM 19% | [4]; [17] 55% | [5]; at 1.2 µM 1% | [5]; at 3.7 µM 2% | [5]; [16] -14% | [5]; at 11.0 µM 8% | [5]; at 33.0 µM 16% | [5]; [17] 3% | [5]; at 50.0 µM 39.4% | [6]; at 1.2 µM 3% | [6]; at 3.7 µM 4% | [6]; at 11.0 µM 5% | [6]; at 33.0 µM 18% | [7]; [16] -15% | [7]; [17] 44% | [7]; at 50.0 µM 45.2% | [8]; at 1.2 µM -5% | [8]; at 3.7 µM 0% | [8]; at 11.0 µM 15% | [8]; at 33.0 µM 14% | [9]; [16] -21% | [9]; [17] 2% | [9]; at 50.0 µM -2.35% | [10]; at 1.2 µM -1% | [10]; at 3.7 µM 1% | [10]; [16] 13% | [10]; at 11.0 µM 4% | [10]; at 33.0 µM 28% | [10]; [17] 25% | [10]; at 50.0 µM 56.8% | [11]; at 1.2 µM 0% | [11]; at 3.7 µM 1% | [11]; at 11.0 µM 8% | [11]; at 33.0 µM 26% | [12]; at 1.2 µM 2% | [12]; at 3.7 µM 4% | [12]; at 11.0 µM 11% | [12]; at 33.0 µM 34% | [13]; at 1.2 µM 2% | [13]; at 3.7 µM 4% | [13]; at 11.0 µM 12% | [13]; at 33.0 µM 33% | [14]; [16] -11% | [14]; [17] 24% | [15]; at 1.2 µM 4% | [15]; at 3.7 µM 13% | [15]; at 11.0 µM 4% | [15]; at 33.0 µM 68%
